Experimental data published in PubChem BioAssay.
Results filed as inconclusive are left out. The source made the active and inactive calls. Cut-off read from the data, not from the text of the source, unless noted: active = inhibition above about 80%; inactive = the rest.

What was measured:
[1] = viability loss in pontine glioma line – cell-based, SU-DIPG-XXV, MIPE5.0, CellTiter-Glo, qHTS, dose response (AID 1347065; cut-off not given, nearly all actives have AC50 up to about 26 µM;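 note: cells exposed to compound for 48 hours before ATP readout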); conditions: CellTiter-Glo ATP luminescence
[2] = JHH-DIPG-1 glioma cell viability, MIPE5.0 library, CellTiter-Glo luminescence, qHTS (AID 1347067; cut-off not given, nearly all actives have AC50 up to about 26 µM;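 note: cells exposed to compound for 48 hours before readout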); conditions: JHH-DIPG-1 glioma viability, CellTiter-Glo ATP luminescence
[3] = SU-DIPG-XXV glioma cell viability, MIPE5.0 library, qHTS (AID 1347068; cut-off not given, nearly all actives have IC50 up to about 30 µM)
[4] = LFS_MB_P medulloblastoma growth inhibition, cell-based, chromothripsis tumors, cisplatin or BGB combos (AID 1671449); conditions: LFS_MB_P medulloblastoma cells;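 note: cells exposed for 96 hours; 0% = vehicle DMSO and 100% = killing by high DMSO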
[5] = HDN33 neuroblastoma growth inhibition, cell-based, chromothripsis tumors, cisplatin or BGB combos (AID 1671450); conditions: HDN33 neuroblastoma cells, stronger effect = higher value;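 note: cells exposed to compound for four days; 0% = vehicle DMSO and 100% = cell killing by high DMSO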
[6] = ICB984 medulloblastoma cell growth inhibition, synergistic combos for chromothripsis tumors, cisplatin or BGB combos (AID 1671451; call rule not given here;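 note: cells exposed for 96 hours before readout; 0% = vehicle DMSO and 100% = killing by high DMSO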); conditions: ICB984 medulloblastoma cells, drug combinations, stronger effect = higher value
[7] = LFS_MB_1R medulloblastoma cell growth inhibition, synergistic combos for chromothripsis tumors, cisplatin or BGB combos (AID 1671452); conditions: LFS_MB_1R medulloblastoma cells, stronger effect = higher value;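 note: cells exposed for 96 hours before readout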
[8] = HTB85 osteosarcoma cell growth inhibition, synergistic combos for chromothripsis tumors, BGB or cisplatin IC20 combos (AID 1671453); conditions: HTB85 osteosarcoma cells, drug combinations, stronger effect = higher value;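 note: cells exposed for 96 hours before readout; 0% = vehicle DMSO and 100% = high DMSO killing control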
[9] = CRL2098 osteosarcoma cell growth inhibition, synergistic combos for chromothripsis tumors, BGB or cisplatin IC20 combos (AID 1671454); conditions: CRL2098 osteosarcoma cells, drug combinations, stronger effect = higher value;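 note: cells exposed for 96 h before readout; 0% = vehicle DMSO and 100% = killing by high DMSO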
[10] = HD-MB03 medulloblastoma cell growth inhibition, synergistic combos for chromothripsis tumors, BGB or cisplatin IC20 combos (AID 1671455; in the data active = inhibition above about 83%;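 note: 0% = vehicle DMSO and 100% = high DMSO as cytotoxic control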); conditions: HD-MB03 medulloblastoma cells, stronger effect = higher value
[11] = UWB1.289 ovarian carcinoma cell growth inhibition, synergistic combos for chromothripsis tumors, BGB or cisplatin combos (AID 1671456); conditions: UWB1.289 ovarian carcinoma cells, stronger effect = higher value;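 note: cells exposed to compound for four days; 0% = vehicle DMSO and 100% = killing by high DMSO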
[12] = LFS_MB_2R medulloblastoma cell growth inhibition, synergistic combos for chromothripsis tumors, cisplatin combos (AID 1671457); conditions: LFS_MB_2R medulloblastoma cells, stronger effect = higher value;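 note: cells exposed to compound for four days before readout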
[13] = MDA-MB-436 breast carcinoma cell growth inhibition, synergistic combos for chromothripsis tumors, BGB or cisplatin combos (AID 1671458; call rule not given here;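 note: cells exposed for 96 hours; 0% = vehicle DMSO and 100% = killing by high DMSO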); conditions: MDA-MB-436 breast carcinoma growth inhibition, drug combinations, stronger effect = higher value
[14] = UWB1.289_BRCA1 ovarian cancer growth, cell-based, BGB or cisplatin combinations (AID 1671459); conditions: UWB1.289 BRCA1 ovarian carcinoma, drug combinations, stronger effect = higher value
[15] = human astrocyte viability loss, single and combined drugs, cytotoxicity control for chromothriptic childhood tumor combination screen, cell-based, BGB or cisplatin IC20 combos (AID 1671460); conditions: Human astrocytes, drug combinations, stronger effect = higher value;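 note: cells exposed to compounds for 96 hours before viability readout; 0% = vehicle and 100% = killing control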
[16] = growth inhibition of BT084 medulloblastoma cells, cell-based, ICGC_MB145, cisplatin and BGB IC40 combos (AID 1671461); conditions: drug combinations, stronger effect = higher value;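 note: cells exposed to drugs for 96 hours; 0% = vehicle DMSO and 100% = high DMSO full killing control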
[17] = growth inhibition of RCMB18 medulloblastoma cells, cell-based, cisplatin and BGB IC40 combos (AID 1671462); conditions: stronger effect = higher value;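 note: cells exposed to compound for four days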
[18] = growth inhibition of CRL1545 osteosarcoma cells, cell-based, cisplatin and BGB IC20 combos (AID 1671464); conditions: stronger effect = higher value;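 note: cells exposed to compound for 96 hours before readout; 0% = vehicle DMSO and 100% = high DMSO killing control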
[19] = measured here: combination with BGB IC40, at 0.05 µM
[20] = measured here: with BGB IC20 combination, at 0.5 µM
[21] = measured here: with cisplatin IC20 combination, at 0.5 µM
[22] = measured here: combination with cisplatin, at 0.5 µM
[23] = measured here: combination with cisplatin, at 5 µM

C[C@]12CCCN1CC1=NNC(=O)c3cc(F)cc4[nH]c2c1c34
AC50 [1]: 18.6 µM (active)
outcome [2]: inactive
outcome [3]: inactive
inhibition ([4]; at 0.5 µM, stronger effect = higher value): -13.4% (inactive)
inhibition ([4]; measured here: combination with BGB IC20, at 0.005 µM): -16.8%
inhibition ([4]; measured here: combination with BGB IC40, at 0.005 µM): -28.9%
inhibition [4, 19]: -3.06%
inhibition ([4]; measured here: combination with cisplatin, at 0.5 µM, stronger effect = higher value): -13.1%
inhibition ([4]; measured here: combination with cisplatin, at 5 µM, stronger effect = higher value): -44.5%
inhibition ([5]; BGB combo, at 5 µM): 6.78%
inhibition ([5]; at 0.5 µM): 9.23% (inactive)
inhibition ([5]; cisplatin combo, at 5 µM): 35.8%
inhibition [5, 20]: 6.38%
inhibition [5, 21]: -0.356%
inhibition ([5]; single agent, at 5 µM): 20.9%
inhibition ([6]; BGB IC20 combo, at 0.005 µM): -2.46%
inhibition ([6]; BGB IC40 combo, at 0.005 µM): -21.8%
inhibition ([6]; BGB IC40 combo, at 0.05 µM): -22.5%
inhibition ([6]; at 0.5 µM): -38.3% (inactive)
inhibition ([6]; cisplatin combo, at 0.05 µM): -27.3%
inhibition ([6]; cisplatin combo, at 0.5 µM): -41.3%
inhibition ([6]; cisplatin combo, at 5 µM): -0.499%
inhibition ([6]; measured here: 5 uM single agent, at 5 µM): -4.83%
inhibition ([7]; at 0.5 µM): -20.6% (inactive)
inhibition [7, 19]: 7.39%
inhibition [7, 22]: -14%
inhibition [7, 23]: 1.25%
inhibition ([8]; at 0.5 µM): 2.64% (inactive)
inhibition ([8]; measured here: with BGB IC20, at 0.5 µM): -13.5%
inhibition ([8]; measured here: with BGB IC20, at 5 µM): 4.08%
inhibition ([8]; measured here: with cisplatin IC20, at 0.5 µM): 10.2%
inhibition ([8]; measured here: with cisplatin IC20, at 5 µM): 21.1%
inhibition ([8]; single agent, at 5 µM): 23.4%
inhibition ([9]; at 0.5 µM): -35.2% (inactive)
inhibition ([9]; measured here: combination with BGB at IC20, at 0.5 µM): 1.29%
inhibition ([9]; measured here: combination with cisplatin at IC20, at 0.5 µM): -26.6%
inhibition ([10]; at 0.5 µM): -2.5% (inactive)
inhibition ([10]; measured here: combo with BGB at IC20, at 0.5 µM): -14.3%
inhibition ([10]; measured here: combo with cisplatin at IC20, at 0.5 µM): 6.94%
inhibition ([11]; at 0.5 µM): -3.02% (inactive)
inhibition ([11]; measured here: inhibition with BGB combination, at 0.05 µM): -15.4%
inhibition ([11]; measured here: inhibition with cisplatin combination, at 0.05 µM): -2.14%
inhibition ([12]; at 0.5 µM): -20.2% (inactive)
inhibition [12, 22]: -18.1%
inhibition [12, 23]: -24.5%
inhibition ([13]; at 0.5 µM): 3.1% (inactive)
inhibition ([13]; measured here: BGB combination, at 0.5 µM): -13.3%
inhibition ([13]; measured here: BGB combination, at 5 µM): -31.4%
inhibition ([13]; measured here: cisplatin combination, at 0.5 µM): 5.47%
inhibition ([13]; measured here: cisplatin combination, at 5 µM): 22.8%
inhibition ([14]; BGB combination, concentration series, at 5 µM): -3.19%
inhibition ([14]; at 0.5 µM): 2.39% (inactive)
inhibition ([14]; cisplatin combination, concentration series, at 5 µM): 5.42%
inhibition ([15]; at 0.5 µM): 14.9% (inactive)
inhibition ([15]; measured here: combo with BGB IC20, at 0.5 µM): 12%
inhibition ([15]; measured here: combo with cisplatin IC20, at 0.5 µM): 13.1%
inhibition ([16]; at 0.5 µM): -23% (inactive)
inhibition ([16]; cisplatin combination, at 0.5 µM): -25.6%
inhibition ([16]; cisplatin combination, at 5 µM): -25.6%
inhibition ([16]; measured here: BGB IC40 combination 0.05 uM, at 0.05 µM): -29%
inhibition ([16]; single agent, at 5 µM): -12.6%
inhibition ([17]; at 0.5 µM): -18.5% (inactive)
inhibition ([17]; cisplatin combo, at 5 µM): 3.33%
inhibition ([17]; measured here: BGB IC40 combination, at 0.05 µM): -15.1%
inhibition [17, 22]: -6.38%
inhibition ([17]; single agent, at 5 µM): -28.1%
inhibition ([18]; at 0.5 µM): 7.98% (inactive)
inhibition [18, 20]: -8.07%
inhibition [18, 21]: 16%
inhibition ([18]; single agent, at 0.05 µM): 13.9%
inhibition ([18]; single agent, at 5 µM): 35%

CN1CCN(C(=O)c2ccc3cc(CCNc4ncnc5ccc(C#N)cc45)ccc3c2)CC1
AC50 [1]: 23.5 µM (active)
AC50 [2]: 20.9 µM (active)

CCOCOC[C@H](C[C@H](C)C(=O)NO)NC(=O)c1ccc(Oc2ccccc2)cc1
outcome [1]: inactive
outcome [2]: inactive
outcome [3]: inactive

CN1CCN(C(=O)c2ccc(-c3ccc4c(C=O)c(O)ccc4c3)s2)CC1
AC50 [1]: 16.6 µM (active)
outcome [3]: inactive
